Experimental data taken from PubChem BioAssay (NCATS).
“And” between values parts separate entries of the source, which are not always exact repeats. Identical values can stand only once. Inconclusive results are not listed. The source made the active and inactive calls. Unless noted, the call rests on the fitted dose curve; in most records, active means well fitted curve in the direction sought with a large enough effect; inconclusive means small, poorly fitted or top-dose-only effect, or another doubt; inactive means no such curve, though single readings can be large; an effect the other way counts as inactive or inconclusive.

Key:
[1] = Cell Viability - BJ (AID 421; calls by dose curve;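 further: potency means the concentration at half of the fitted maximal effect; cells exposed to compound for 40 hours at 37 °C before readout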); details: BJ fibroblast viability, qHTS
Outline: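 Luminescent ATP signal (CellTiter-Glo, 20 min at room temperature) served as the read-out of viable BJ cells after 40 hours of compound treatment. Responses were scaled between DMSO and 100 uM tamoxifen, and AC50 values were obtained by Hill modeling.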

[2] = Cell Viability - Jurkat (AID 426;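 active means dose-dependent loss of cell ATP signal giving a full or clear fitted curve, ranked by lower potency value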;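 further: potency means the concentration at half of the fitted maximal effect; cells exposed to compound for 40 hours at 37 °C before ATP read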); details: qHTS
Outline: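 Cytotoxicity was scored as loss of cellular ATP, measured by luciferase-based luminescence, in Jurkat clone E6-1 cells after 40 h compound treatment; tamoxifen and doxorubicin served as positive controls.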

[3] = Cell Viability - Hek293 (AID 427;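 active means compounds whose dose-response curve shows a full or clear partial loss of cell viability, called from curve shape rather than a numeric limit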;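 further: potency means the concentration at half of the fitted maximal effect; cells exposed to compound for 40 hours at 37 °C before reading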); details: qHTS
Outline: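 Luminescent ATP read-out (CellTiter-Glo, 20 min RT) after 40 hr compound exposure at 37 °C in complete medium. Signal normalized to DMSO (basal) and 100 uM tamoxifen (100% inhibition); concentration-response fitted with the standard Hill equation to give AC50.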

[4] = Cell Viability - HepG2 (AID 433; calls by dose curve;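 further: potency means the concentration at half of the fitted maximal effect; potency for ATP loss meaning cytotoxicity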); details: qHTS
Outline: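 Cytotoxicity read as ATP loss (CellTiter-Glo luminescence) after 40 hr compound exposure of HepG2, 1500 cells/well, 37 °C. AC50 by Hill equation; 0% set by DMSO, 100% inhibition by 100 uM tamoxifen.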

[5] = Cell Viability - SK-N-SH (AID 435; calls by dose curve; further: potency means the concentration at half of the fitted maximal effect); details: SK-N-SH neuroblastoma cell viability qHTS
Outline: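 qHTS cytotoxicity: CellTiter-Glo ATP luminescence after 40 h compound exposure of human neuroblastoma SK-N-SH cells at 37 °C. AC50 derived by Hill-equation fitting, with DMSO as basal and 100 uM tamoxifen as full inhibition.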

[6] = Cell Viability - N2a (AID 540); details: N2a mouse neuroblastoma cell viability; activity change, negative = cytotoxicity: at 92.2 µM (top of the series);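 further: plate controls were DMSO alone for no effect and tamoxifen control for full effect; nearly all actives have a fitted effect of over 45% in size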
Outline: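 In this qHTS cytotoxicity screen, ATP-dependent luciferase luminescence reports viable N2a cells after a 40 hr compound exposure in complete culture medium. Potencies are AC50 values from standard Hill equation fits.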

[7] = Cell Viability - NIH 3T3 (AID 541); details: NIH 3T3 cell viability, qHTS; activity change, negative = cytotoxicity: at 92.2 µM (top of the series);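 further: plate controls were DMSO alone for no effect and tamoxifen positive control for full effect; nearly all actives have a fitted effect of over 25% in size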
Outline: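 In this cytotoxicity screen, acute toxicity is scored as an ATP drop measured by CellTiter-Glo in NIH 3T3 fibroblasts following a 40 hr, 37 °C incubation with compound.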

[8] = Cell Viability - HUV-EC-C (AID 542); further: on the % scale 0 is the no-effect control and ±100 the full control effect; nearly all actives have a fitted effect of over 35% in size
Outline: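 Concentration-dependent ATP loss in HUV-EC-C cells is the measure. Exposure lasts 40 hr at 37 °C; luminescence follows CellTiter-Glo addition, and Hill fits give AC50.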

[9] = Cell Viability - H-4-II-E (AID 543); further: on the % scale 0 is the no-effect control and ±100 the full control effect; nearly all actives have a fitted effect of over 35% in size
Outline: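 AC50 from Hill-modelled qHTS concentration-response curves. H-4-II-E rat hepatoma cells in complete medium, 40 hr exposure at 37 °C, viability by CellTiter-Glo ATP luminescence.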

[10] = Cell Viability - SH-SY5Y (AID 544); further: nearly all actives have a fitted effect of over 55% in size
Outline: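 Quantitative HTS in SH-SY5Y neuroblastoma cells, 40 hr treatment at 37 °C, ATP content by luciferase luminescence; AC50 from Hill fits.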

[11] = Cell Viability - Renal Proximal Tubule (AID 545); details: renal proximal tubule cells viability, primary cells of rat origin; at 91.7 µM (top of the series); further: nearly all actives have a fitted effect of over 40% in size
Outline: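 Viability taken as intracellular ATP (CellTiter-Glo luminescence) after 40 hr, 37 °C compound treatment of primary proximal tubule cells from rat kidney, 1000 cells/well; Hill-equation fits of qHTS concentration-response data gave AC50.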

[12] = Cell Viability - Mesenchymal (AID 546); details: mesenchymal cells viability, qHTS; activity change, negative = cytotoxicity: at 91.7 µM (top of the series);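 further: cells exposed to compound for 40 hours before reading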
Outline: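 CellTiter-Glo luminescence (intracellular ATP, 20 min room temperature) after 40 hr compound exposure at 37 °C of 1000 glomerulus-derived human kidney mesenchymal cells/well; AC50 values obtained by fitting qHTS concentration-response data to the Hill equation.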

[13] = Cellular Toxicity (caspase-3) HepG2 (AID 654);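 further: cells exposed to compound for 16 hours before reading; 0% = DMSO alone and 100% = caspase signal from 100 µM tamoxifen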
Outline: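 Concentration-response AC50 values reflect caspase-3/7 induction in HepG2 cells after 16 hours of compound exposure, quantified by luminescence from liberated aminoluciferin and referenced to 100 uM tamoxifen as full stimulation.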

[14] = Cellular Toxicity (caspase-3) Jurkat (AID 655); details: Jurkat caspase-3 activation, luminescence, DMSO = 0%, tamoxifen = 100%; at 92.2 µM (top of the series);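 further: cells exposed to compound for 16 h at 37 °C before reading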
Outline: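 Luminescent Caspase-Glo 3/7 read-out (20 min, room temperature) after 16 h compound treatment at 37 C of 5000 Jurkat cells per well. AC50 derived by Hill-equation fitting, scaled between DMSO basal and 100 uM tamoxifen stimulation.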

[15] = Cellular Toxicity (caspase-3) HUV-EC-C (AID 656)
Outline: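 Luminescent Caspase-Glo 3/7 readout after 16 h, 37 °C compound exposure of HUV-EC-C endothelial cells, 1000 per well, complete medium. AC50 derived by Hill fitting, with DMSO as baseline and 100 uM tamoxifen as full activation.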

[16] = Cellular Toxicity (caspase-3) SHSY5Y (AID 657)
Outline: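 Luminescent Caspase-Glo 3/7 read-out, 1 hr room temperature, follows 16 hours of compound treatment of SH-SY5Y cells at 37 °C. Normalization: DMSO basal, 10 uM staurosporine as 100%; AC50 values from Hill-equation concentration-response fits.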

[17] = Cellular Toxicity (caspase-3) BJ (AID 658);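 further: 0% = DMSO basal and 100% = 10 µM staurosporine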
Outline: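 Caspase-Glo 3/7 luminescence, read 1 hr after reagent at room temperature, in normal BJ fibroblasts exposed 16 hours at 37 °C. AC50 values from Hill-equation concentration-response, scaled between DMSO basal and 10 uM staurosporine as 100%.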

[18] = Cellular Toxicity (caspase-3) MRC-5 (AID 659);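 further: 0% = DMSO basal and 100% = 10 µM staurosporine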
Outline: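 Luminescent Caspase-Glo 3/7 read-out (1 h, room temperature) after a 16 h, 37 °C compound exposure of MRC-5 lung fibroblasts at 1500 cells/well. Concentration-response AC50 from Hill equation; 0% DMSO, 100% 10 uM staurosporine.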

[19] = Cellular Toxicity (caspase-3) Mesangial (AID 660);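 further: combined caspase 3 and 7 activity read by Caspase-Glo luminescence; cells exposed to compound for 16 h before the caspase read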
Outline: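 AC50 values come from Hill-equation fits of caspase 3/7 activation, measured as Caspase-Glo luminescence in human glomerular mesangial cells exposed to compound for 16 h at 37 °C; 100% set by 100 uM tamoxifen.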

[20] = Cellular Toxicity (caspase-3) SK-N-SH (AID 661);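 further: 0% = DMSO basal and 100% = 10 µM staurosporine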
Outline: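 Apoptosis readout in SK-N-SH neuroblastoma: Caspase-Glo 3/7 luminescence following 16 hr treatment in complete culture medium. Normalization used DMSO and 10 uM staurosporine controls.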

[21] = Cellular Toxicity (caspase-3) H-4-II-E (AID 663); details: Potency: caspase-3 activation;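 further: cells exposed to compound for 16 hr before readout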
Outline: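 Caspase 3/7 activation measured by luminescent aminoluciferin substrate cleavage after 16 hr compound treatment of H-4-II-E cells in complete medium. Increase normalized between DMSO (basal) and 100 uM tamoxifen (100%); Hill-equation AC50 from concentration-response.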

[22] = Cellular Toxicity (caspase-3) Hek293 (AID 664);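 further: cells exposed to compound for 16 h at 37 °C before readout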
Outline: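 Apoptosis readout: Caspase-Glo 3/7 signal in human HEK293 cells following 16-hour compound incubation. Responses scaled between DMSO baseline and 100 uM tamoxifen.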

[23] = Cellular Toxicity (caspase-3) NIH 3T3 (AID 666);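 further: 0% = DMSO basal and 100% = 100 µM tamoxifen stimulation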
Outline: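 Activity: caspase-3/7 induction, NIH 3T3 cells, 16 hr treatment at 37°C, luminescent Caspase-Glo detection; AC50 via Hill equation.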

[24] = Cellular Toxicity (caspase-3) Renal Proximal Tubule (AID 667);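 further: cells exposed to compound for 16 hours at 37 °C before detection; 0% = DMSO basal and 100% = 10 µM staurosporine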
Outline: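 Caspase 3/7 activation measured by luminescent aminoluciferin release in primary rat proximal tubule cells after 16 hr compound exposure at 37 °C. AC50 from Hill-fitted concentration-response, scaled between DMSO and 10 uM staurosporine.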

[25] = molecular target: Cytochrome P450 3A4 (Homo sapiens) (UniProt P08684); experiment: qHTS Assay for Inhibitors and Substrates of Cytochrome P450 3A4 (AID 884); further: on the % scale 0 is the no-effect control and ±100 the full control effect; nearly all actives have a fitted effect of over 50% in size
Sequence of Cytochrome P450 3A4 (Homo sapiens) (P08684 whole entry, looked up): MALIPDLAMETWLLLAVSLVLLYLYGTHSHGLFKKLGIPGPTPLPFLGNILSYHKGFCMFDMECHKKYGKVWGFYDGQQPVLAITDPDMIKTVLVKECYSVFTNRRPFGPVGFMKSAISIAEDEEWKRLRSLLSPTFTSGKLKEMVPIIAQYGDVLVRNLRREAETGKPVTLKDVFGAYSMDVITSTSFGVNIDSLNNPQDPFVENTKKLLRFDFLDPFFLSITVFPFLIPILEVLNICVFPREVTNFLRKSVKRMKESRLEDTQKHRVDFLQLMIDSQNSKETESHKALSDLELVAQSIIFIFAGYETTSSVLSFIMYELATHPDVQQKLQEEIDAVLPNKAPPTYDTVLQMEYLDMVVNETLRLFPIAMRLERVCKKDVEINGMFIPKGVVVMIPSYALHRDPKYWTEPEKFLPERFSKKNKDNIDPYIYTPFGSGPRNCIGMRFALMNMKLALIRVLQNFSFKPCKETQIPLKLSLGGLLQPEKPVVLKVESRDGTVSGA
Outline: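 Luminescent readout of luciferin produced by CYP3A4 (20 nM) dealkylation of Luciferin-PPXE, 25 uM (its KM). NADPH-driven reaction ran 60 min at RT after 10 min compound preincubation; data scaled to 57 uM ketoconazole as 100% inhibition.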

[26] = Cell Viability - LYMP2-001 (AID 921);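 further: 0% = DMSO only and full inhibition = tetraoctylammonium bromide control wells; nearly all actives have a fitted effect of over 70% in size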
Outline: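 Cellular ATP loss read by luciferase luminescence after 24 h compound exposure at 37 C in complete medium. LYMP2-001 lymphoblastoid cells, 2500/well; qHTS concentration-response data fitted with Hill equation for AC50.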

[27] = MultiTox-Fluor Cytotoxicity Assay - LYMP1-001 - Dead Cells (AID 946);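 further: 0% = DMSO and 100% = tetraoctylammonium bromide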
Outline: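 AC50 from Hill fit of concentration-response; data normalized to DMSO (basal) and 15 uM tetraoctylammonium bromide (100%). LYMP1-001 lymphoblastoid cells, 2500/well, 16 hr compound at 37 C; dead-cell protease fluorescence, Ex/Em 485/520.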

[28] = MultiTox-Fluor Cytotoxicity Assay - LYMP1-001 - Live Cells (AID 947);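 further: 0% = DMSO only and full inhibition = tetraoctylammonium bromide control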
[29] = Cell Viability - LYMP1-002 - Assay at 16 hr (AID 948);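 further: 0% = DMSO alone and full effect = 92 µM tetraoctylammonium bromide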
Outline: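 ATP luminescence (CellTiter-Glo) was measured after 16 hr compound exposure at 37 C of 2500 lymphoblastoid LYMP1-002 cells per well. Concentration-response curves were fitted with the Hill equation to give AC50.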

[30] = MultiTox-Fluor Cytotoxicity Assay - LYMP1-002 - Live Cells (AID 955); further: on the % scale 0 is the no-effect control and ±100 the full control effect
Outline: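 In this qHTS viability format, lymphoblastoid cells (LYMP1-002, human) received compound for 16 hr at 37 C. Fluorogenic GF-AFC cleavage by viable cells was detected at 405/510 nm after 1 h at room temperature.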

[31] = MultiTox-Fluor Cytotoxicity Assay - LYMP1-003 - Dead Cells (AID 961);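 further: 0% = DMSO and 100% = tetraoctylammonium bromide; nearly all actives have a fitted effect of over 70% in size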
Outline: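 Human lymphoblastoid LYMP1-003 cells (2500/well) were treated with compounds for 16 hr at 37 C in complete medium. Dead-cell protease release was read by bis-AAF-R110 fluorescence (Ex/Em 485/520). AC50 came from Hill fits, normalized to DMSO and 15 uM tetraoctylammonium bromide.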

[32] = MultiTox-Fluor Cytotoxicity Assay - LYMP1-003 - Live Cells (AID 962);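 further: 0% = DMSO only and full loss = 92 µM tetraoctylammonium bromide; cytotoxic hits lower the live-cell protease signal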
Outline: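 Human lymphoblastoid line LYMP1-003 in complete culture medium, treated 16 hr with titrated compounds. Viable cells quantified via cell-permeant GF-AFC substrate fluorescence; AC50 derived by Hill fitting.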

[33] = Cell Viability - LYMP1-003 - Assay at 24 hr (AID 963);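 further: plate controls were DMSO only for no effect and tetraoctylammonium bromide positive control for full effect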
Outline: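 The lymphoblastoid line was treated with titrated compounds for 24 hours, and viable cell number estimated from luciferase-based ATP luminescence.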

[34] = Cell Viability - LYMP1-003 - Assay at 40 hr (AID 964); further: on the % scale 0 is the no-effect control and ±100 the full control effect; nearly all actives have a fitted effect of over 60% in size
Outline: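 Acute toxicity is scored as a concentration-dependent loss of intracellular ATP in LYMP1-003 cells (2500/well, complete medium) after 40 hr at 37 C, measured by CellTiter-Glo luminescence; AC50 values derive from standard Hill modelling.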

[35] = Cell Viability - LYMP2-003 (AID 965);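 further: cells exposed to compounds for 24 h before reading; 0% = DMSO only and full effect = 92 µM tetraoctylammonium bromide; nearly all actives have a fitted effect of over 50% in size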
Outline: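 CellTiter-Glo luminescence quantified ATP loss after 24 h compound treatment of LYMP2-003 lymphoblastoid cells at 37 C. Titration series were fitted with the standard Hill equation to give AC50.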

[36] = Cell Viability - LYMP2-005 (AID 967);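 further: plate controls were DMSO only for no effect and 92 µM tetraoctylammonium bromide control for full effect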
Outline: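 LYMP2-005 human lymphoblastoid cells (2500/well) were treated with compounds for 24 h at 37 C. Intracellular ATP was then measured by CellTiter-Glo luminescence after 30 min at room temperature. AC50 values came from Hill-equation fits of qHTS concentration-response data.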

[37] = Cell Viability - LYMP2-009 (AID 968);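 further: 0% = DMSO alone and the full-kill end = tetraoctylammonium bromide at 92 µM; nearly all actives have a fitted effect of over 55% in size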
[38] = Cell Viability - LYMP2-011 (AID 969);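 further: 0% = DMSO only and full inhibition = 92 µM tetraoctylammonium bromide; nearly all actives have a fitted effect of over 60% in size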
Outline: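 Cells seeded at 2500 per well rest 5 hr before compound addition, then incubate 24 hr at 37 C. CellTiter-Glo reagent is added for 30 min at room temperature before luminescence detection.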

[39] = Cell Viability - LYMP2-013 (AID 970);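 further: 0% = DMSO only and full inhibition = tetraoctylammonium bromide control; nearly all actives have a fitted effect of over 55% in size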
Outline: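 In complete culture medium, human lymphoblastoid cells were dosed for 24 hr at 37 C, with tetraoctylammonium bromide (6.4pM to 92 uM) as positive control. Viability reflects luciferase-based ATP signal; AC50 derived from concentration-response curves.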

[40] = Cell Viability - LYMP2-015 (AID 971)
Outline: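 AC50 values reflect Hill-model fits of ATP-based luminescence (CellTiter-Glo) from a human lymphoblastoid line, 2500 cells/well, treated 24 hr at 37 C.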

[41] = Cell Viability - LYMP2-017 (AID 972)
Outline: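 In this qHTS format, lymphoblastoid cells in complete medium receive test compound for a day at 37 C before ATP content is quantified by luciferase luminescence. Reported AC50 figures come from standard Hill-equation curve fitting.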

[42] = Cell Viability - LYMP2-019 (AID 973)
Outline: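 AC50 values come from Hill-equation modelling of qHTS concentration-response curves, where viability is measured as luciferase-based ATP luminescence in the lymphoblastoid line after 24 hr compound exposure in complete culture medium.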

[43] = Cell Viability - LYMP2-021 (AID 974)
Outline: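 In qHTS format, compounds are tested against 2500 lymphoblastoid cells per well for 24 h; viable cell number is inferred from ATP-driven luciferase light, and Hill-equation fitting yields AC50 values.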

[44] = Cell Viability - LYMP2-023 (AID 975)
Outline: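 In this qHTS, ATP-based luciferase luminescence (CellTiter-Glo) is quantified in human lymphoblastoid cells after 24 hr compound treatment at 37 C; tetraoctylammonium bromide serves as positive control. Concentration-response curves are Hill-fitted to give AC50.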

CCCCCCCCCCCC(=O)O
inactive: Potency [1] > 92 µM | Potency [2] > 92 µM | Potency [3] > 92 µM | Potency [4] > 92 µM | Potency [5] > 92 µM | activity change, negative = cytotoxicity [6] -16.1% and -7.4% | Potency [7] | outcome [8] | Potency [9] | Potency [10] | activity change, negative = cytotoxicity [11] -7.81% and -14% | activity change, negative = cytotoxicity [12] -0.623% and 0.657% | outcome [13] | caspase-3 activation [14] -6.31% and -4.32% | outcome [15] | outcome [16] | outcome [17] | outcome [18] | outcome [19] | outcome [20] | Potency [21] | outcome [22] | outcome [23] | outcome [24] | Potency [25] | Potency [26] | Potency [27] | Potency [28] | Potency [29] | Potency [30] | Potency [31] | Potency [32] | Potency [33] | Potency [34] | Potency [35] | Potency [36] | Potency [37] | Potency [38] | Potency [39] | Potency [40] | Potency [41] | Potency [42] | Potency [43] | Potency [44]
